SMN2 splice up: SMN2 splice variant enhancement. 210,000 tested, 2.8% active. HEK293 SMN2-luciferase splicing reporter, luminescence, 30-36 h. Potency, µM (highest dose often 46.1 µM), for inactives: top-dose activity change, positive = activation, actives largely listed as activators; also: % of control where 0% means no effect; nearly all actives have a fitted effect of over 55% in size
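HEK293 cells carry an SMN2 […]–luciferase reporter in which exon 7 inclusion puts luciferase in frame. Cells were plated 10-12 h before compound addition, then incubated 30-36 h at 37C. ONE-Glo luminescence was read; sodium butyrate at 4.5 mM final served as control.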
ELG1 genotoxic: inducers of genotoxicity in HEK293T ELG1-luciferase cells | AID 504466 | HEK293T ELG1-luciferase reporter, luminescence, 16 h | 330,000 tested, 1.3% active | Potency, µM (doses to about 46 µM), inactives show at the highest dose activity change, positive = activation, usual class: activators; also: % of control where 0% means no effect; nearly all actives have a fitted effect of over 60% in size
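HEK293T cells expressing luciferase-tagged ELG1 were exposed to compound or DMSO vehicle for 16 hr at 37 °C and 5% CO2. Luciferase activity was then measured with ONE-Glo after 30 min at room temperature.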
Rab9 prom act: activators of Rab9 promoter; Huh7 Rab9 promoter-luciferase reporter, luminescence, 24 h; 320,000 tested, 2.8% active; Potency, µM (top dose mostly 9.22 µM), for the others: top-dose activation, negative = inhibition, usual class: activators; also: % of control where 0% means no effect; nearly all actives have a fitted effect of over 60% in size
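Promoter activation is measured as luciferase luminescence in Huh7 cells stably transfected with a Rab9 promoter–luciferase construct, following 24 h compound exposure at 37 °C and 10 min reagent incubation at ambient temperature.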
KinaseGlo FLuc: blocks Kinase-Glo luciferase, a counter-screen artifact; Q27757; Potency, µM (series often up to 38.3 µM), inactives show at the top dose activity change, negative = inhibition, most hits filed as inhibitors; 200,000 tested, 0.28% active; AID 1379; Kinase-Glo luciferase, ATP luminescence, 8 min; also: % is scaled to controls: 0 for no effect and ±100 for the full control effect; nearly all actives have a fitted effect of over 60% in size
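Kinase-Glo luciferase light output from ATP and luciferin was measured with 10 uM ATP, within the enzyme's linear range. Buffer: 50 mM imidazole pH 7.2, 50 mM KCl, 7 mM MgCl2, 0.01% Tween 20, 0.05% BSA; luminescence read after 8 min at ambient temperature.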
FLuc modulator: inhibits or activates purified firefly luciferase, miR-21 counter-screen; AID 588342; purified FLuc, Km substrates, luminescence inhibition; Potency, µM (doses to about 57.5 µM), for inactives: top-dose activity change, negative = inhibition, usual class: inhibitors; 360,000 tested, 6.9% active; P08659;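 also: plate controls were vehicle for no effect and reference inhibitor for full effect; nearly all actives have a fitted effect of over 55% in size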
Target sequence (P08659 whole entry, looked up): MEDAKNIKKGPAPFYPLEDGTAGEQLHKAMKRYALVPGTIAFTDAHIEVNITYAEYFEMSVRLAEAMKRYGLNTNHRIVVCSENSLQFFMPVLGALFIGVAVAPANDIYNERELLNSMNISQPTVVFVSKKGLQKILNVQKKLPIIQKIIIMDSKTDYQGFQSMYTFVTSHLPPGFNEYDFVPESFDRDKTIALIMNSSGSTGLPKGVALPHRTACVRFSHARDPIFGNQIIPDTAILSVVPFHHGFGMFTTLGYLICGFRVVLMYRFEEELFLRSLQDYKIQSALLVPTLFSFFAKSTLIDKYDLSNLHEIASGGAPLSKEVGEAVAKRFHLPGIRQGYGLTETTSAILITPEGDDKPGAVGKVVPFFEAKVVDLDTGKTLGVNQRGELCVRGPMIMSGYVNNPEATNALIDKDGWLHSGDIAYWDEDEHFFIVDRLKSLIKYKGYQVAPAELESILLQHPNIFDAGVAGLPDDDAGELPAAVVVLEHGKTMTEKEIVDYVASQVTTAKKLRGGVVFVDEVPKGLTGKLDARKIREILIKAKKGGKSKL
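Purified P. pyralis luciferase (10nM final) with 10uM D-luciferin and 10uM ATP (Km levels) in 50mM Tris acetate pH 7.5, 10mM Mg acetate, 0.01% Tween-20, 0.05% BSA; qHTS 6-point titration, ~60 µM downward; luminescence read.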
NPC1 promoter act: NPC1 promoter activation. Huh7 NPC1 promoter luciferase reporter, 24 h. Potency, µM (doses to about 9.22 µM), for inactives: at the highest dose activation, usual class: activators. 320,000 tested, 2.4% active; also: % of control where 0% means no effect; nearly all actives have a fitted effect of over 60% in size
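Readout is luciferase luminescence, reflecting NPC1 promoter activation in stably transfected Huh7 cells after 24 h compound exposure at 37 °C in reduced-serum medium with 10% FBS.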
The depositor's hits bear a star; [ ] = dose if it differs, or a comment. Shown are actives, neighbours in structure and some others; about 7.4% of the full set was active somewhere. Calls follow the shape of the dose curve; as a rule, active = well fitted curve in the direction sought with a large enough effect; inconclusive = small, poorly fitted or top-dose-only effect, or another doubt; inactive = no such curve, though single readings can be large; an effect the other way counts as inactive or inconclusive. Potency is read from the fitted curve at half-maximal effect.

`CCN1CCc2c(sc(NC(=O)C3COc4ccccc4O3)c2C(N)=O)C1` (stereo not given) gave ELG1 genotoxic 18µM*, Rab9 prom act inconclusive, FLuc modulator -3% and NPC1 promoter act inconclusive.
`Cn1ccc2cc(S(=O)(=O)N3CCC(C(=O)NCCc4ccccc4)CC3)ccc21` gave FLuc modulator 0%.
`Cc1cc(=O)[nH]c(SCC(=O)Nc2nnc(SCc3ccccc3)s2)n1` gave SMN2 splice up -26%, ELG1 genotoxic -7%, Rab9 prom act -1%, KinaseGlo FLuc 0%, FLuc modulator 13µM* and NPC1 promoter act -6%.
`Cc1ccc(/C=C/C(=O)Nc2cccc3ncccc23)o1` gave SMN2 splice up -3%, ELG1 genotoxic -1%, Rab9 prom act -5%, KinaseGlo FLuc 4%, FLuc modulator inconclusive and NPC1 promoter act -1%.
Screening CCN(CC)C(=O)c1cc(-c2ccc(Cl)cc2)on1 returned SMN2 splice up 10µM* and FLuc modulator 13µM*.
`CC(C)(C)n1ncc2c(=O)n(Cc3cc(F)c(F)cc3Cl)cnc21` gave FLuc modulator -1%.
For CCCCSC(=O)Nc1ccccc1 the results were SMN2 splice up 7%, ELG1 genotoxic inconclusive, Rab9 prom act 7%, KinaseGlo FLuc 7%, FLuc modulator 17µM* and NPC1 promoter act -1%.
O=C(CSc1nc2ccc(Cl)cc2[nH]1)c1cccs1 was read as ELG1 genotoxic 16%, Rab9 prom act 28%, FLuc modulator 13µM* and NPC1 promoter act 12%.
`N/C(=N\OC(=O)C1CCCCC1)c1ccc(Br)cc1` gave ELG1 genotoxic inconclusive, Rab9 prom act inconclusive, FLuc modulator 9.5µM* and NPC1 promoter act 19%.
O=S(=O)(Nc1cccc(-c2ccc(N3CCCCCC3)nn2)c1)c1ccccc1Cl was read as ELG1 genotoxic 4%, Rab9 prom act 29%, FLuc modulator 8.5µM* and NPC1 promoter act 19%.
For O=S(=O)(c1ccc2c(c1)OCCO2)N1CCN(c2nc3ccccc3s2)CC1 the results were SMN2 splice up -26%, ELG1 genotoxic -5%, Rab9 prom act 0%, KinaseGlo FLuc -2%, FLuc modulator 1% and NPC1 promoter act -5%.
`O=c1[nH]c(CCl)nc2cc(-c3ccc(F)cc3)sc12` gave ELG1 genotoxic inconclusive, Rab9 prom act -43%, FLuc modulator 0.3µM* and NPC1 promoter act 0%.
Cc1ccc(C(=O)NC(=S)NCC2CCCO2)cc1Br (stereo not given) was read as SMN2 splice up 20µM*, ELG1 genotoxic 16%, Rab9 prom act 29%, KinaseGlo FLuc 0%, FLuc modulator 19µM* and NPC1 promoter act 23%.
COc1cc(NC(=S)N2CCN(C/C=C/c3ccccc3)CC2)cc(OC)c1 was read as SMN2 splice up 13%, ELG1 genotoxic -4%, Rab9 prom act -3%, KinaseGlo FLuc 2%, FLuc modulator 1% and NPC1 promoter act -1%.
`COc1cc(/C=N/N2CCOCC2)ccc1OCc1ccc(Cl)cc1` gave SMN2 splice up 11µM*, ELG1 genotoxic inconclusive, Rab9 prom act 17%, KinaseGlo FLuc 5%, FLuc modulator 11µM* and NPC1 promoter act -3%.
For Cn1c(/C=N/O)nc2ccccc21 the results were ELG1 genotoxic 4%, Rab9 prom act 13%, FLuc modulator -3% and NPC1 promoter act 7%.
Cc1c(CC(=O)NCC(=O)O)c(=O)oc2cc3oc4c(c3cc12)CCCC4 was read as ELG1 genotoxic -1%, Rab9 prom act -2%[1.84 µM], FLuc modulator 15µM* and NPC1 promoter act -10%.
Screening CCOC(=O)Cn1c(=O)n(-c2ccccc2OC)c2nc(-c3ccccc3C)nc(C(N)=O)c21 returned FLuc modulator 4%.
For Cc1ccc2oc(-c3ccc(C)c(NC(=S)NC(=O)c4cccs4)c3)nc2c1 the results were SMN2 splice up inconclusive, ELG1 genotoxic 8.2µM*, Rab9 prom act 29%, KinaseGlo FLuc 2%, FLuc modulator 6µM* and NPC1 promoter act 19%.
CC(=O)c1ccc(N/C=C/C(=O)c2ccc(Br)cc2)cc1 was read as ELG1 genotoxic 6.5µM*, Rab9 prom act 4µM*, FLuc modulator -5% and NPC1 promoter act 2.8µM*.
COC(=O)/C(Cc1cc(Br)c(OC)c(Br)c1O)=N/O was read as SMN2 splice up 13% and KinaseGlo FLuc 0%.
Screening Cc1ccc(C(=O)N(Cc2ccc(N(C)C)cc2)CC2CCCO2)cc1 (stereo not given) returned SMN2 splice up -1% and FLuc modulator -7%.
Screening Cc1ccc(S(=O)(=O)c2ncccc2N)cc1 returned ELG1 genotoxic 2%, Rab9 prom act -2%[1.84 µM], FLuc modulator -1% and NPC1 promoter act -12%.
`CCc1cc2c(=O)c(-c3ccc4c(c3)OCCO4)coc2cc1OS(C)(=O)=O` gave SMN2 splice up 22µM*, ELG1 genotoxic 7%, Rab9 prom act 3.5µM*, KinaseGlo FLuc 1%, FLuc modulator 4.8µM* and NPC1 promoter act 2.8µM*.
Screening O=C(Nc1nc2ccccc2[nH]1)c1cccs1 returned SMN2 splice up 3.5µM*, ELG1 genotoxic inconclusive, Rab9 prom act 1.3µM*, KinaseGlo FLuc inconclusive, FLuc modulator 4.8µM* and NPC1 promoter act 1.3µM*.
Screening Cc1ccc(-c2nc3nc4ccccc4nc3n2Cc2ccco2)cc1 returned SMN2 splice up 8.9µM*, ELG1 genotoxic 2.9µM*, Rab9 prom act 12%, KinaseGlo FLuc 2%, FLuc modulator 11µM* and NPC1 promoter act 4%.
`Nc1nc(Nc2ccccc2Br)nc(C(F)(F)F)n1` gave SMN2 splice up 4%, ELG1 genotoxic inconclusive, Rab9 prom act 5%, KinaseGlo FLuc -1%, FLuc modulator inconclusive and NPC1 promoter act 2%.
OCCN(/C=N/c1nc(-c2ccc(Br)cc2)cs1)CCO was read as SMN2 splice up 14%, ELG1 genotoxic 21µM*, Rab9 prom act inconclusive, KinaseGlo FLuc -2%, FLuc modulator 19µM* and NPC1 promoter act inconclusive.
For CCCCN(CC)C(=O)c1nn(C)c2c1CSc1ccccc1-2 the results were FLuc modulator 6%.

Screening results (PubChem BioAssay)
